# From PubChem BioAssay AID588689 (Southern Research Specialized Biocontainment Screening …, 2011)
# Out of some 340,000 compounds screened, about 1,000 (0.29%) were called active. No stated cut-off is given here; in the data, inconclusive means inhibition above about 29% without an active follow-up result; inactive means below that. Only a sample is shown. Entries with a potency or affinity are not part of this list.
# Target: Genome polyprotein (Dengue virus type 2 (strain 16681-PDK53)) (UniProt P29991)
# Assay: Dengue-2 NS5 methyltransferase inhibitors, primary screen, biochemical, confirmation dose response (AID 588689)
# Settings: Dengue-2 NS5 methyltransferase capping enzyme assay, at 25 µM, stronger effect = higher value
# [1] = measured here: pilot screen replicate inhibition
Structure (SMILES),inhibition,inhibition [1] [%]
CCc1ccc(C(=O)C(C)OC(=O)c2nc3nc(C)cc(C)n3n2)cc1 (stereo unspecified),-7.33% (inactive),
C#CCOc1ccc(/C=C2/C(=O)NN(c3ccc(F)cc3)C2=O)cc1OC,14.3% (inactive),
COc1cc(/C=C2/C(=O)NN(c3ccc(F)cc3)C2=O)cc(Cl)c1O,-28% (inactive),
O=C1NN(c2ccccc2)C(=O)/C1=C\c1ccccc1,8.92% (inactive),
O=C1NN(c2ccccc2)C(=O)C1=Cc1ccccc1,25.9% (inactive),
COc1ccc2oc(C(=O)OCC(=O)N(C)C3CCS(=O)(=O)C3)c(C)c2c1 (stereo unspecified),-8.65% (inactive),
O=C(CNC(=O)c1ccc(F)cc1)N/N=C/c1cn[nH]c1-c1ccccc1,-12.6% (inactive),
CN(CC(=O)Nc1ccc(F)cc1)C(=O)CSc1nncs1,-2.59% (inactive),
CCCCC(=O)Nc1nnc(-c2ccco2)o1,1.48% (inactive),
CCNS(=O)(=O)c1ccc(NC(=O)Nc2ccc3c(c2)OCO3)cc1,-8.45% (inactive),
Cc1c(F)cccc1NS(=O)(=O)c1ccc2c(c1)c(C)cc(=O)n2C,-4.58% (inactive),
NC(=O)C1CCN(C2=C(NS(=O)(=O)c3ccc(Cl)cc3)C(=O)c3ccccc3C2=O)CC1,7.95% (inactive),
O=C1C(Cl)=C(NCCN2CCOCC2)C(=O)c2ccccc21,4.52% (inactive),
O=C1C(Cl)=C(N2CCN(c3ccccc3[N+](=O)[O-])CC2)C(=O)c2ccccc21,3.21% (inactive),
O=C1C(Cl)=C(NCCCN2CCOCC2)C(=O)c2ccccc21,17% (inactive),
CN1CCN(C2=C(NS(=O)(=O)c3ccccc3)C(=O)c3ccccc3C2=O)CC1,7.03% (inactive),
NC(=O)C1CCN(C2=C(NS(=O)(=O)c3ccccc3)C(=O)c3ccccc3C2=O)CC1,0.77% (inactive),
Cc1ccc(C=NNc2ccc([N+](=O)[O-])cn2)cc1,-5.44% (inactive),
O=S(=O)(c1cc(Cl)ccc1Cl)N1CC2CCCN2c2ccc(C(F)(F)F)cc21 (stereo unspecified),-10.5% (inactive),
Cc1ccc2cc(CCNC(=O)c3cccc([N+](=O)[O-])c3)c(=O)[nH]c2c1C,2.58% (inactive),
CCCn1c(=O)c2ccccc2n2c(SCC(=O)c3ccc(CC)cc3)nnc12,-1.12% (inactive),
Cc1cc(CN2CCCC(CNC(=O)c3ccc(F)cc3)C2)cc(C)c1O (stereo unspecified),-7.66% (inactive),
CCCOc1ccc(C2C(C(=O)c3cc4ccccc4o3)=C(O)C(=O)N2c2cc(C)on2)cc1OC (stereo unspecified),-3.55% (inactive),
COc1ccc(C2C(C(C)=O)=C(O)C(=O)N2c2ccccn2)cc1 (stereo unspecified),0.65% (inactive),

Structure (SMILES),inhibition,inhibition [1] [%]
COc1cccc(C2C(C(=O)c3cc4ccccc4o3)=C(O)C(=O)N2c2cc(C)on2)c1 (stereo unspecified),11.6% (inactive),
C=CCOc1cccc(C2C(C(=O)c3ccc(C)o3)=C(O)C(=O)N2Cc2ccncc2)c1 (stereo unspecified),-1.6% (inactive),
CCCOc1ccc(/C(O)=C2\C(=O)C(=O)N(c3ccccn3)C2c2ccccc2F)cc1C (stereo unspecified),22.2% (inactive),
CCCOc1ccc(C2C(C(=O)c3cc4ccccc4o3)=C(O)C(=O)N2c2cc(C)on2)cc1 (stereo unspecified),27.6% (inactive),
C=CCOc1cccc(C2C(C(=O)c3ccc(C)o3)=C(O)C(=O)N2CCN(C)C)c1 (stereo unspecified),-3.18% (inactive),
Cc1cc(N2C(=O)C(O)=C(C(=O)c3cc4ccccc4o3)C2c2cccc(Br)c2)no1 (stereo unspecified),5.32% (inactive),
COc1cc(C2CC(=O)Oc3cc(O)ccc32)cc(OC)c1OC (stereo unspecified),1.65% (inactive),3.63
C=CCN1CCN(C(c2cc(OC)ccc2OC)c2nnnn2CC2CCCO2)CC1 (stereo unspecified),1.37% (inactive),
COc1ccc(-c2ccc(=O)n(Cc3ccccc3)n2)cc1,-0.78% (inactive),
C=CCn1c(CC(C)(C)C)nc2ccccc21,-5.1% (inactive),
Cc1ccc(S(=O)(=O)N2CCCN(C(=O)c3ccc(-n4nccc4C)cc3)CC2)cc1,-5.13% (inactive),
CCOC(=O)C1CCCN(C(=O)/C(=C/c2ccco2)NC(=O)c2ccccc2)C1 (stereo unspecified),-14.3% (inactive),
CC[n+]1c(/C=C(\C)OC)sc2ccccc21,2.92% (inactive),
O=C(COC(=O)/C=C/c1ccccc1Cl)NC(=O)NC1CCCC1,-7.24% (inactive),
COCCNC(=O)CN1C(=O)CSc2ccc(S(=O)(=O)N3CCOCC3)cc21,0.89% (inactive),
COc1ccc(C(=O)N2CCN(c3ccc(NC(=O)c4ccco4)cc3)CC2)cc1,0% (inactive),
COc1cc(O)c2c(c1)OC(C)(C)CC2=O,-2.94% (inactive),
CC1(C)CC(=O)c2c(O)cc(O)cc2O1,-4.17% (inactive),
N#CCCN(C(=O)COC(=O)CNS(=O)(=O)c1ccc2ccccc2c1)c1ccccc1,1.1% (inactive),
N#CCc1ccc(NC(=O)Cn2c(=O)oc3ccccc32)cc1,-3.26% (inactive),-4.87
COc1ccc(S(=O)(=O)N2CCCC2)c(Cl)c1Cl,-8.19% (inactive),
COc1ccc(OC)c(-c2cc(C(=O)Nc3sc4c(c3C#N)CCC(C)C4)c3ccccc3n2)c1 (stereo unspecified),-5.61% (inactive),
CCC1CCc2c(sc(NC(=O)C3CC=CCC3C(=O)O)c2C#N)C1 (stereo unspecified),27.5% (inactive),
N#Cc1c(NC(=O)C2CC=CCC2C(=O)O)sc2c1CCCCCC2 (stereo unspecified),5.78% (inactive),

Structure (SMILES),inhibition,inhibition [1] [%]
CCC(C)(C)C1CCc2c(sc(NC(=O)c3ccoc3C)c2C(N)=O)C1 (stereo unspecified),-3.22% (inactive),
COc1ccc(-c2cc(C(=O)Nc3sc4c(c3C#N)CCCC4)c3ccccc3n2)cc1OC,-4.06% (inactive),
CC1CCc2c(sc(NC(=O)c3ccccc3C(=O)O)c2C#N)C1 (stereo unspecified),-0.74% (inactive),
CCOc1ccc(-c2cccc(NC(=O)COc3ccc(Cl)cc3)c2)nn1,-5.43% (inactive),
COc1ccc(/C=C/C(=O)c2cc(Br)ccc2O)cc1OC,0.78% (inactive),
Cc1cccc(-n2nnnc2SCC(=O)Nc2cccc(S(N)(=O)=O)c2)c1,0% (inactive),
Cc1ccc(NC(=S)NCC2CCCO2)cc1 (stereo unspecified),-18% (inactive),
C[C@H](CO)N1C[C@H](C)[C@@H](CN(C)Cc2ccc(C(=O)O)cc2)Oc2c(NS(=O)(=O)c3cccs3)cccc2C1=O,2.31% (inactive),-3.33
CC1(C)CC(=O)C(C#N)=C(NCCCO)C1,-3.49% (inactive),
CC(C)=NNC1=NC(C)(C)Cc2ccccc21,3.83% (inactive),
O=C1NC(=S)NC(=O)C1=Cc1ccccc1C(=O)O,1.94% (inactive),
O=C1Nc2ccccc2/C1=C/c1ccccc1Cl,-2.65% (inactive),
O=C1NC(=O)/C(=C/c2ccccc2Cl)N1,-5.96% (inactive),
O=C1NC(=S)NC1=Cc1ccc(Cl)cc1Cl,-0.78% (inactive),
O=Cc1c(Cl)cccc1Cl,0% (inactive),
C=CCOC(=O)C(=O)/C=C/c1csc2ccccc12,23.7% (inactive),
C/C=C/C=C\C(=O)Nc1cccc(C2=NOC3(C2)C[C@H](C(N)=O)N(C(=O)/C=C/C)C3)c1 (stereo partly specified),-9.17% (inactive),
CCOC(=O)c1c(S(=O)(=O)N(C)C2CCCCC2)c(C)n(C)c1C,-7.99% (inactive),
CC(C)(CNC(=O)c1cc(Cl)c(O)c(Cl)c1)N1CCCCC1,3.57% (inactive),
N=C1/C(=C\c2ccc(OC(=O)c3ccccc3Cl)cc2)C(=O)N=C2SC(N3CCOCC3)=NN12,34.8% (inactive),
N=C1/C(=C\c2ccc(OC(=O)c3ccccc3)cc2)C(=O)N=C2SC(N3CCOCC3)=NN12,3.46% (inactive),
N=C1/C(=C\c2ccc(OC(=O)c3ccc(F)cc3)cc2)C(=O)N=C2SC(N3CCCC3)=NN12,-2.77% (inactive),
Cc1ccc(C(=O)Oc2ccc(/C=C3\C(=N)N4N=C(N5CCOCC5)SC4=NC3=O)cc2)cc1,9.04% (inactive),
CCC1=NN2C(=N)/C(=C\c3ccc(OCCOc4ccc(NC(C)=O)cc4)c(OC)c3)C(=O)N=C2S1,4.57% (inactive),

Structure (SMILES),inhibition,inhibition [1] [%]
CCC1=NN2C(=N)/C(=C/c3ccc(OS(=O)(=O)c4ccccc4)c(OC)c3)C(=O)N=C2S1,4.04% (inactive),
COCCN(CCOC)S(=O)(=O)c1ccc(C(=O)NCCCN2CCOCC2)cc1,-2.15% (inactive),
O=C(c1ccco1)N1CCN(C(=S)Nc2ccccc2Cl)CC1,1.93% (inactive),
Cc1cc2n(n1)C(c1ccsc1)Nc1ccccc1-2 (stereo unspecified),-9.35% (inactive),
C/C(=C\COc1cc(=O)[nH]c2ccccc12)CCC(O)C(C)(C)O (stereo unspecified),-11.2% (inactive),
Cc1nc2ccccc2n1CC(=O)NC(C)C1CC2CCC1C2 (stereo unspecified),-6.66% (inactive),
C=CCn1c(SCc2ccc(F)cc2)nc2c1c(=O)[nH]c(=O)n2C,-3.48% (inactive),
Cc1nn(CC(=O)Nc2cccnc2)c(C)c1[N+](=O)[O-],-9.49% (inactive),
C/C(=N/NC(=O)Cc1ccccc1)c1ccc(C)s1,5.19% (inactive),
O=C1ON=C(c2ccccc2)/C1=C/c1ccc(O)c(O)c1,28.7% (inactive),
Cc1ccc(C2=NOC(=O)/C2=C\c2ccccc2)cc1,27.9% (inactive),
O=C1ON=C(c2ccccc2)/C1=C/c1ccccc1,27% (inactive),8.25
O=C1ON=C(c2ccccc2)/C1=C/c1ccc(O)cc1,42% (inactive),20.8
O=c1[nH]c2cc(Cl)cc(Cl)c2[nH]c1=O,-3.92% (inactive),
CSc1nc(N(C)C)nc(N(C#N)CCOC(C)=O)n1,0.74% (inactive),
COc1ccc(NS(=O)(=O)c2cc(NC(=O)[C@@H](NC(=O)c3ccccc3)C(C)C)ccc2C)cc1,-3.89% (inactive),
Cc1[nH]c2ccccc2c1SCC(=O)O,-8.76% (inactive),
CC(=O)Nc1c(C(=O)O)[nH]c2ccccc12,-4.8% (inactive),
COc1cc(C(NC(C)=O)NC(C)=O)ccc1OCc1ccccc1,-12.5% (inactive),
O=C(O)c1[nH]c2ccccc2c1-c1ccccc1,-4.76% (inactive),
COc1cc(CC(=O)O)ccc1OCc1ccccc1,-5.48% (inactive),
O=C(O)CCc1c(C(=O)O)[nH]c2ccccc12,-0.56% (inactive),
C=CCOc1ccc(C(c2c(C)n(C)n(-c3ccccc3)c2=O)c2c(C)n(C)n(-c3ccccc3)c2=O)cc1,-3.27% (inactive),
COc1ccc(CN=Cc2c(C(=O)O)[nH]c3ccccc23)cc1,-3.12% (inactive),
